High-throughput results deposited in PubChem BioAssay by National Center for Advancing Translational Sciences (NCATS).
A selection: hits, their analogues and other compounds. The true share with any hit is near 8.3%.
FMDV inh = High Throughput Screening for Foot and Mouth Disease Virus Antivirals | Potency, µM (top dose mostly 57.9 µM), usual class: inhibitors | AID 1159524, 2015 | 1.2% of 410,000 active | FMDV antiviral cell-based qHTS; calls by dose curve; tested in HEK293T cells; note: read-out not given here; nearly all actives have a fitted effect of over 45% in size
Marburg entry inh = qHTS for inhibitors of binding or entry into cells for Marburg Virus. 1.8% of 300,000 active. AID 540276, 2011. Marburg virus pseudotyped entry inhibition, cell reporter. Potency, µM (highest dose often 37.8 µM), hits mostly inhibitors; calls by dose curve; tested in HEK293 cells
HCV inhibitor = qHTS Assay for Inhibitors of Hepatitis C Virus (HCV) | AID 651820, 2012 | 3.4% of 340,000 active | Potency, µM (titrated, usually from 41.8 µM), actives largely listed as inhibitors | Huh7.5.1 HCVcc-Cre infection, luciferase reporter, 44 h
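Seed cells (1,000/well) for 4 h; treat with compound and infect with HCVcc-Cre, moi about 0.5. Incubate 44 h, then detect luciferase activity.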
LASV entry inh = qHTS for Inhibitors of binding or entry into cells for Lassa Virus | Lassa virus pseudotype entry inhibition, cell reporter | Potency, µM (series often up to 37.9 µM), hits mostly inhibitors | 1.2% of 300,000 active | AID 540256, 2011; calls by dose curve; tested in HEK293 cells; note: nearly all actives have a fitted effect of over 50% in size
FBPA Giardia inh = qHTS Assay for Inhibitors of Fructose-1,6-bisphosphate Aldolase from Giardia Lamblia; A8B2U2; purified Giardia FBPA; Potency, µM (top dose mostly 59.6 µM), most hits filed as inhibitors; 0.71% of 290,000 active; AID 2451, 2010; note: nearly all actives have a fitted effect of over 55% in size
Target sequence (A8B2U2 whole entry, looked up): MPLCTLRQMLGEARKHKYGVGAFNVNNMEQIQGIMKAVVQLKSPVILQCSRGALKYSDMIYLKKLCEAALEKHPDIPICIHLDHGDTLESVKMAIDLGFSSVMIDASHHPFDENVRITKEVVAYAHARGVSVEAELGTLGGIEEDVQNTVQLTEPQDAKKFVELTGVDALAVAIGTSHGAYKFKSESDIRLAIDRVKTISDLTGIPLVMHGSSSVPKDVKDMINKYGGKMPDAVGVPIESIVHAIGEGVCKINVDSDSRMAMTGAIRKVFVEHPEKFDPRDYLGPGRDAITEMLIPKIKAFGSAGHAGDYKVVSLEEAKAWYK
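40 nM FBPA preincubated 10 min at RT with compound (up to 57.5 uM final), then substrate plus GAPDH/TPI/NAD/arsenate coupling and diaphorase/resazurin added. Fluorescence read after 20 min at RT, 525/598 nm.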
HCMV antiviral = qHTS Assay for inhibitors of the human cytomegalovirus (HCMV); activity change, negative = inhibition, % at 57.5 µM; 4.5% of 410,000 active; HFF cells, HCMV-luciferase reporter, 72 h; hits give low values; in the data active = activity change below about -60%; inconclusive = no clear call, values can overlap the other calls; inactive = above about -39%
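HFF cells seeded 16 h at 37C, treated with compounds, infected with luciferase-reporter HCMV at MOI 1 PFU/cell; luciferase read at 72 h post infection, normalized to buffer-only and Salinomycin controls.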
Hits are given with their value; 0 = inactive; ? = inconclusive; - = not tested or not shown; ! = repeats disagree; [ ] = another dose, or the depositor's remark. Unless noted, calls come from the whole dose curve; as a rule, active = well fitted curve in the direction sought with a large enough effect; inconclusive = small, poorly fitted or top-dose-only effect, or another doubt; inactive = no such curve, though single readings can be large; an effect the other way counts as inactive or inconclusive.

SMILES	FMDV inh	Marburg entry inh	HCV inhibitor	LASV entry inh	FBPA Giardia inh	HCMV antiviral
O=C(/C=C/c1ccc([N+](=O)[O-])cc1)c1ccccc(=O)c1O	13µM	?	7.9µM	?	-	-95
O=C(NCc1c(-n2cccc2)sc2c1CCCC2)Nc1cccc(C(F)(F)F)c1	?	0	-	0	-	-73.0
COc1ccc2nc(C)cc(Sc3nc4ccccc4s3)c2c1	16µM	?	?	16µM	?	-99
COc1ccc(CNc2nc(NCc3ccc(OC)cc3)c3ncn(C4CCCCC4)c3n2)cc1	-	-	-	-	0	-
O=c1c2c3nc4ccccc4nc3n(-c3ccc4c(c3)OCCO4)c2ncn1C1CCCC1	?	?	0	?	0	-77
Clc1cccc(N2CCN(c3nc4ccccc4c4nc(-c5ccccc5)nn34)CC2)c1	0	0	-	-	-	0
O=C(CN(c1cccc([N+](=O)[O-])c1)S(=O)(=O)c1ccccc1)N(Cc1ccccc1)Cc1ccccc1	0	?	0	?	0	-62.1
CC(C)=CCN1CCN(Cc2ccc(C)s2)CC1CCO (centres undefined)	0	0	0	?	0	-67.1
Cn1ncc2c(Nc3cccc(C#N)c3)ncnc21	0	-	-	0	-	0
Cc1ncc2c(c1CNS(=O)(=O)N(C)C)CCN(C(=O)/C=C/c1ccccc1)C2	0	-	-	-	-	-
COC(=O)N1C(c2ccccc2)=Cc2ccccc2C1CC(C)=O (centres undefined)	-	0	-	-	0[12.9 µM]	-
CCN1CCc2c(sc(NC(=O)c3ccc(S(=O)(=O)N4CC(C)OC(C)C4)cc3)c2C(N)=O)C1 (centres undefined)	0	-	0	-	?	0
CCN(CC)CCCNC(=O)c1ccc2c(c1)NC(=O)C(CS(=O)(=O)Cc1cccc(Br)c1)N2 (centres undefined)	0	-	-	0	-	0
CCOC(=O)C1CCCN(S(=O)(=O)c2ccc(C)cc2)C1 (centres undefined)	0	?	0	0	0	0
CC(=O)c1c(C)nc2ccccn12	0	0	0	-	0	0
Cc1sc(NC(=O)c2ccco2)c(C(c2ccc(F)cc2)N2CCN(C)CC2)c1C (centres undefined)	0	6.31µM	0	?	0	-
CCOC(=O)N1C(=O)[C@@](CC)(c2ccccc2)N1C(=O)OCC	35.5µM	-	0[8.37 µM]	-	0	0
C=C(C)CNC(=S)NN=C1c2ccccc2-c2ccccc21	0	?	11.2µM	?	0	-
COc1cc(=O)n2c(c1C(=O)NC(C)c1ccco1)CCN(C(=O)c1ccccc1SC)CC2 (centres undefined)	0	-	-	-	-	-
O=C(NCCC1=CCCCC1)c1ccc2c(c1)N(Cc1cccc(Cl)c1)C(=O)c1ccccc1S2(=O)=O	0	-	-	?	-	0
CCc1ccc(NC(=O)Cn2c(=O)n(-c3ccc(Cl)c(Cl)c3)c(=O)c3c(C)c(C)sc32)cc1	0	0	-	0	-	0
Cc1sc(NC(=O)c2ccc(Cl)s2)c(C(N)=O)c1C	0	?	0	?	0	0
Nc1c(-c2nc(-c3cccs3)no2)nnn1-c1ccc(Cl)cc1	0	-	-	0	-	0
CC1(C(=O)NS(=O)(=O)c2cccs2)CCN1C(=O)CC(c1ccccc1)c1ccccc1 (centres undefined)	-	-	-	-	-	0
CCOC(=O)C1=CC[C@@H](c2ccccc2)C(C#N)(C#N)[C@H]1/C=C/c1ccccc1	-	-	-	-	-	0
SMILES	FMDV inh	Marburg entry inh	HCV inhibitor	LASV entry inh	FBPA Giardia inh	HCMV antiviral
COc1cc(OC)c(N(C)S(=O)(=O)c2cccc(C(=O)OCC(=O)c3c[nH]c4ccccc34)c2)cc1Cl	8.9µM	?	?	?	0	?
Cc1cc(Cl)ccc1OCCCC(=O)NO	0	0	7.08µM	?	?	0
S=C(NC1CCCCC1)N1CCN(C/C=C/c2ccccc2)CC1	0	?	8.91µM	0	0	0
CCN(CC)S(=O)(=O)c1ccc(OC)c(NC(=O)CSc2cc(C)ccc2C)c1	0	?	?	0.21µM	0	0
CC(C)C[C@H](NC(=O)[C@H](CC(C)C)NC(=O)[C@H](CCC(N)=O)NC(=O)[C@H](CO)NC(=O)[C@@H]1CCCN1C(=O)[C@H](CO)NC(=O)[C@H](CO)NC(=O)[C@@H](NC(=O)[C@H](Cc1cnc[nH]1)NC(=O)[C@H](CCC(=O)O)NC(=O)[C@H](Cc1ccc(O)cc1)NC(=O)[C@H](CCCCN)NC(=O)[C@H](CCC(N)=O)NC(=O)[C@H](Cc1ccc(O)cc1)NC(=O)[C@H](CC(=O)O)NC(=O)[C@@H](NC(=O)[C@@H]1CCCN1C(=O)[C@H](CC(=O)O)NC(=O)[C@H](CC(N)=O)NC(=O)[C@H](CC(=O)O)NC(=O)CNC(=O)[C@H](CC(=O)O)NC(=O)[C@@H]1CCCN1C(=O)[C@H](CCC(N)=O)NC(=O)[C@H](Cc1ccc(O)cc1)NC(=O)[C@H](C)NC(=O)[C@H](Cc1c[nH]c2ccccc12)NC(=O)[C@H](Cc1ccccc1)NC(=O)[C@@H](NC(=O)[C@@H](N)CO)[C@@H](C)O)[C@@H](C)O)[C@@H](C)O)C(=O)N[C@@H](C)C(=O)N1CCC[C@H]1C(=O)NCC(=O)N[C@@H](CC(=O)O)C(=O)N[C@@H](Cc1ccc(O)cc1)C(=O)O	-	-	-	-	0	-
Cc1nc(Sc2ccc(Br)cc2)c(C#N)c(C)c1[N+](=O)[O-]	20µM	?	?	?	0	-77.2
Cc1ccc(NC(=O)c2cccn2-c2nnc(N3CCCCC3)s2)cc1Cl	0	-	-	0	-	0
Cc1c(CCOC(=O)CC23CC4CC(CC(C4)C2)C3)sc[n+]1Cc1ccccc1	?	0	0	0	-	?
O=c1n(Cc2cc3c(cc2Cl)OCO3)c(=O)n2n1CC[C@H]1/C(=N\OCc3ccccc3)[C@H]3O[C@@H]3[C@@H](O)[C@@H]12	-	-	-	-	0[12.9 µM]	-
O=C(CSc1n[nH]c(-c2cccs2)n1)N1CCN(S(=O)(=O)c2ccc3ccccc3c2)CC1	22µM	?	?	?	0	0
COc1cccc(CNCc2ccc(OC)cc2OC)c1	0	-	0	-	0	0
CCCC[S@@](=N)(=O)CC[C@@H](N)C(=O)O	-	0	-	-	-	-
Cc1ccc(N2C(=O)NC(=O)/C(=C/C=C/c3ccco3)C2=O)cc1	?	?	?	0	0	-98
COCCn1c(-c2ccccc2)nc2oc3ccccc3c(=O)c2c1=O	0	0	0	0	0	0
COc1ccc2c(c1)-c1c(sn(-c3ccc(OC)c(OC)c3)c1=S)C(C)(C)N2	0	?	2.5µM	?	0	0
CC1(C2CC2)NC(=O)N(CC(=O)N2CCN(c3cccc(C(F)(F)F)c3)CC2)C1=O (centres undefined)	35.5µM	0	0	0	-	?
COc1ccc(OC)c(/C=C/C(=O)N2CCCc3ccccc32)c1	0	?	10µM	?	0	0
COc1cccc(C2(CC(=O)N3CCC(c4nc5ccccc5o4)CC3)CC(=O)N(C)C2=O)c1 (centres undefined)	0	-	-	-	-	-
COc1cccc(NC(=O)CCc2nc(-c3ccc(C(C)(C)C)cc3)no2)c1	?	?	-	?	-	-82
